An excerpt weighted towards active compounds, which were near 3% of everything screened.
CHT PAM – allosterically activates the human high affinity choline transporter | AID 488977 | B-score at 10 µM | 310,000 compounds, 0.49% hits | Q9GZV3 | CHT-expressing cells, membrane potential dye, choline EC20; stronger effect = higher value; LV-AA mutant CHT in HEK293 cells;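 active means initial fluorescence not abnormally high and integrated response B-score, plate-corrected, over 3 SD above library mean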
Target sequence (Q9GZV3 whole entry, looked up): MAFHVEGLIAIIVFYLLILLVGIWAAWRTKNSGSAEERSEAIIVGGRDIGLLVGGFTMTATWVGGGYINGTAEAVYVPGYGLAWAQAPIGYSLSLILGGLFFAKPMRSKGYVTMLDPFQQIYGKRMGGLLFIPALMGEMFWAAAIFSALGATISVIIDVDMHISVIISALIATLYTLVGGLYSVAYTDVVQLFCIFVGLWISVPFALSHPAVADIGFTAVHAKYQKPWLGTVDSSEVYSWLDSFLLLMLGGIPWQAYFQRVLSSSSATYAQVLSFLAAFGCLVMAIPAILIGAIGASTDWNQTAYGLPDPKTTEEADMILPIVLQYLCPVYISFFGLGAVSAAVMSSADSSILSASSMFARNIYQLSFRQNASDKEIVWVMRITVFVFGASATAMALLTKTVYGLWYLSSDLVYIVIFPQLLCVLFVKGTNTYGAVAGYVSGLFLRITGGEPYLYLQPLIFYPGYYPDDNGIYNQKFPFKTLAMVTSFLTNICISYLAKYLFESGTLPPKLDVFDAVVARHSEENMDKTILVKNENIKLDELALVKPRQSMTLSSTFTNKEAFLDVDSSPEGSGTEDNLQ
NLRP3 yeast inh – blocks the NALP3 inflammasome reconstituted in yeast. Yeast reconstituted NLRP3/ASC/caspase-1, beta-gal luminescence, 24 h. inhibition, % at 10 µM. 330,000 compounds, 0.39% hits. AID 2825;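 active means inhibition of 50% or more; inactive means inhibition below 50%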;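 further: plate controls were induced DMSO wells for no effect and uninduced yeast grown without galactose for full effect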
Mot1-301 SUMO – inhibitors of SUMOylation pathway: yeast Mot1-301 growth rescue; growth rescue, % at 18.8 µM; 320,000 compounds, 1% hits; S. cerevisiae Mot1-301 growth rescue, ATP luminescence, 38.5C; percent above DMSO median, 100 means doubled;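 active means every valid replicate shows activation above 250% relative to neutral control wells; inactive means the rest, any valid replicate at or below 250%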;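 further: OY570 slx delta 5 strain wells were the positive control but not used for scaling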
Bfl-1 A1 inh – inhibitors of the anti-apoptotic protein A1, read as caspase activation; MEF A1-2A-BIM cells, Caspase-Glo 3/7 luminescence, 3 h; percent of clofoctol response, vehicle zero; caspase activation, % (no concentration beside the values); 330,000 compounds, 0.066% hits; AID 2462;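 active means over half of replicate activation scores above 10%, or exactly half above 10 with the replicate mean above 10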
NALP1 inh – inhibitors of NALP1 inflammasome in yeast | S. cerevisiae NALP1/ASC/caspase-1 growth, X-gal OD620, 72 h | 280,000 compounds, 0.61% hits | AID 2071 | inhibition, % at 10 µM; in the data active means inhibition mostly above about 24%, no sharp cut-off; inactive means mostly below about 32%
CHT block – inhibits the human high affinity choline transporter | 310,000 compounds, 0.86% hits | B-score at 10 µM | Q9GZV3 | CHT-expressing cells, membrane potential dye, choline response; stronger effect = lower value;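 active means B-score over 3 SD under the library average, and starting fluorescence ratio not unusually high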;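 further: choline stimulus applied at its EC90 after an EC20 pre-addition; B-score computed on integrated fluorescence ratio after choline addition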
Starred values were filed as active, the others as inactive; i = inactive; ? = inconclusive; · = not tested or not shown.

SMILES | CHT PAM | NLRP3 yeast inh | Mot1-301 SUMO | Bfl-1 A1 inh | NALP1 inh | CHT block
CCN(CC)c1cc(C)c2cc(NC(=O)c3ccccc3F)ccc2n1 | i | 34 | 130 | 0 | 34 | i
CCn1cc(C(=O)O)c(=O)c2cc(F)c(N/N=C/c3ccccc3[N+](=O)[O-])cc21 | i | 4 | 669* | ? | 24 | i
COc1ccc(C)cc1S(=O)(=O)N(C)CC(=O)N1CCN(C)CC1 | i | 6 | 12 | 0 | 40* | i
Cc1ccc(OCC(=O)N(c2ccccn2)C2CCCCC2)c(C)c1 | i | 9 | -21 | 0 | 44* | i
CN(C)CCN1C(=O)C(=O)/C(=C(/O)c2ccc(S(=O)(=O)N3CCOCC3)cc2)C1c1ccccc1 (centres undefined) | i | 4 | 315* | 0 | 0 | i
Cc1cccc(Nc2nc3c(S(=O)(=O)c4ccccc4)nnn3c3ccccc23)c1 | i | 6 | -16 | 7.4* | 17 | i
Cc1ccc(SC[C@H](Cc2ccccc2)N2CCN(CC(C)C)CCC2=O)cc1 | · | 33 | 1 | 0 | · | ·
N=c1n(CC(=O)c2ccc([N+](=O)[O-])cc2)c2ccccc2n1Cc1ccc(Cl)cc1 | i | 10 | -16 | -1 | 64* | i
O=[N+]([O-])c1cc(-c2ccc(/C=N/n3cnnc3)o2)ccc1Cl | 6.5* | 26 | i | 0 | -5 | i
COC(=O)c1ccccc1NC(=O)C/C(C)=N/NC(=O)CC#N | i | 26 | -11 | -2 | 34* | i
COC(=O)/C=C/C(=O)N1CCN(c2ccccc2C)CC1 | i | 9 | 439* | 1 | 23 | i
O=C(COC(=O)c1ccc(C(F)(F)F)cc1)Nc1cccc(S(=O)(=O)N2CCCCC2)c1 | · | 18 | -4 | -1 | · | ·
COc1ccc(N2CCN(C3=CC(=O)N(c4cccc(Cl)c4)C3=O)CC2)cc1 | i | 20 | 10 | 0 | 24* | i
COCCNC(=O)/C(C#N)=C/c1c(N2CCN(c3ccc(OC)cc3)CC2)nc2c(C)cccn2c1=O | i | 17 | -4 | 1 | 12 | i
CCOC(=O)c1c(NC(=O)CNCC(O)CO)sc(C)c1C (centres undefined) | i | 8 | 295* | 0 | -24 | i
Cc1onc(-c2c(Cl)cccc2Cl)c1C(=O)Nc1nc(C(C)(C)C)cs1 | i | 9 | 13 | 1 | 36* | i
Cc1ccc(-c2nnc(N3CCCCC3)c3ccccc23)cc1 | i | 6 | 11 | -1 | 16 | i
O=C(Nc1ccc(F)c(Cl)c1)c1cncs1 | i | 22 | 8 | -1 | 11 | i
COc1ccc(CCN(C)C(=O)C2CCN(C(=O)Nc3ccccc3)CC2)cc1OC | i | 8 | 29 | 1 | · | i
Cn1c(=O)c(Nc2ccc(Cl)cc2)c2c3c(cccc31)C(=O)c1ccccc1-2 | i | 22 | 2 | 0 | 11 | i
O=S(=O)(NNc1ncc(C(F)(F)F)cc1Cl)c1ccccc1 | · | -8 | · | · | · | ·
CCCNC(=O)C1(CC2CC(c3ccccc3)=NO2)CCN(C(=O)C2(C)CC2)CC1 (centres undefined) | i | 22 | 355* | 0 | · | i
CC(C)[C@H](NC(=O)N1c2ccccc2NC(=O)[C@@H]1C(C)C)C(=O)N[C@@H](C(=O)O)c1ccccc1 | i | 3 | 910* | 0 | 10 | i
COc1ccc(Cl)cc1N1C(=O)CC(N2CCN(S(=O)(=O)c3ccccc3F)CC2)C1=O (centres undefined) | · | 10 | 8 | 0 | · | ·
NC(=O)c1cccnc1Oc1ccccc1 | i | 14 | 350* | 0 | 16 | i
CCCCNC(=O)NC1(C(F)(F)F)Oc2ccccc2O1 | i | 5 | 4 | 0 | 37* | i
Cc1ccc(OC(=S)Nc2ccc(F)cc2)cc1 | i | 6 | 4 | 1 | -2 | i
O=C(NCc1ccco1)c1cccs1 | i | 8 | 18 | -1 | 29* | i
CCOc1cc(CNCCO)cc(Br)c1OCc1ccccc1Cl | i | 14 | 18 | 0 | 32* | i
Nc1ccccc1N=Cc1ccc(-c2cccc(Cl)c2)o1 | i | 45 | 444* | -2 | 7 | i

Bioassay records (PubChem BioAssay)
